The source of these data is PubChem BioAssay.

In test [1] the test system is Human papillomavirus type 1a protein E7 (residues 44-93). Briefly: HPV1a E7 fragment binders on microarrays, primary screen, biochemical, small-molecule microarray, residues 44-93, 635 nm fluorescence (AID 1108).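 Note: E7 fragment applied at 1 µg/mL in TBST for 1 h at 4 C; score combines spot fluorescence with its signal to noise ratio.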 The conditions noted are these: small-molecule microarray binding, fluorescence 635 nm; higher = more signal.
A short description of test [2]: modulators of HCV replicon luciferase signal, primary screen, HCV replication inhibitor project, Huh7 cells, luciferase reporter (AID 1109).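 Note: huh7 hepatoma cells harbouring a luciferase neomycin HCV replicon reporter; luciferase luminescence as measure of HCV replicon replication; test concentration not given here.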 The conditions noted are these: 48 h, higher = more signal.
Test [3] has as its target Left-right determination factor 2 (Homo sapiens) (UniProt O00292). Put plainly: LEFTY2 binders on small-molecule microarrays, primary screen, biochemical, small-molecule microarray, 635 nm fluorescence scan (AID 1110). The conditions noted are these: LEFTY2 binding, higher = more signal.
Test [4] deals with Calmodulin-1 (Homo sapiens) (UniProt P0DP23). Briefly: CALM1 binders on microarrays, EGTA buffer, profiling panel, biochemical, small-molecule microarray, Cy5-labelled CALM1 (AID 1111).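 Note: labelled calmodulin applied in Tris saline Tween buffer holding calcium plus EGTA and DTT.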 The following applies: Cy5-CALM1 binding fluorescence, higher = more signal.
For test [5] the target is unchanged. Put plainly: calcium-bound CALM1 binders on microarrays, profiling panel, artefact control for SMM control-protein annotation, biochemical, small-molecule microarray, Cy5-labelled CALM1, plus calcium (AID 1112).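 Note: score merges spot fluorescence with signal to noise from triplicate slides.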 The following applies: Cy5-CALM1 binding fluorescence, higher = more signal.
Test [6] in a line: small-molecule microarray binders of probe aWnt5a, primary screen, biochemical, biotinylated probe, 635/667 nm fluorescence (AID 1113).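 Note: score merges 667 nm fluorescence intensity with signal-to-noise per printed feature.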 The following applies: higher = more signal.
Test [7] in a line: small-molecule microarray binders of probe aShh, primary screen, biochemical, biotinylated probe, 635/667 nm fluorescence (AID 1114).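 Note: probe is biotin-labelled aShh protein from a stem cell growth factor screen; measures binding of labelled protein to compounds printed on the slide; score merges feature fluorescence at 667 nm with signal-to-noise.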 The following applies: higher = more signal.
A short description of test [8]: small-molecule microarray binders of probe aNog, primary screen, biochemical, biotinylated probe, 635/667 nm fluorescence (AID 1115).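 Note: probe is biotinylated aNog protein used at 0.15 µg/mL for 1 h at 4 C; z-score combines 667 nm fluorescence of each spot with its signal to noise.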 The conditions noted are these: higher = more signal.
Test [9] concerns the target Torsin-1A-interacting protein 1 (Homo sapiens) (UniProt Q5JTV8). Briefly: LAP1 binders from COS7 cell lysate, primary screen, small-molecule microarray, 635/667 nm fluorescence (AID 1116). The following applies: COS7-hLAP1 lysate binding, 635 nm fluorescence, higher = more signal.
Test [10] deals with Alpha-bungarotoxin (Bungarus multicinctus) (UniProt P60615). Briefly: alpha-bungarotoxin binders on microarray, profiling panel, artefact control for SMM control protein annotation, biochemical, small-molecule microarray, Alexa647 label, 635/667 nm fluorescence (AID 1117). The following applies: alpha-BTX-A647 binding fluorescence, higher = more signal.
Alpha-bungarotoxin (Bungarus multicinctus), sequence (P60615 whole entry, looked up): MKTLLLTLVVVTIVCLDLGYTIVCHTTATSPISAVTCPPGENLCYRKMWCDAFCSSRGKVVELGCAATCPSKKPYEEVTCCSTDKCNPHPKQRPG

Torsin-1A-interacting protein 1 (Homo sapiens), sequence (Q5JTV8 whole entry, looked up): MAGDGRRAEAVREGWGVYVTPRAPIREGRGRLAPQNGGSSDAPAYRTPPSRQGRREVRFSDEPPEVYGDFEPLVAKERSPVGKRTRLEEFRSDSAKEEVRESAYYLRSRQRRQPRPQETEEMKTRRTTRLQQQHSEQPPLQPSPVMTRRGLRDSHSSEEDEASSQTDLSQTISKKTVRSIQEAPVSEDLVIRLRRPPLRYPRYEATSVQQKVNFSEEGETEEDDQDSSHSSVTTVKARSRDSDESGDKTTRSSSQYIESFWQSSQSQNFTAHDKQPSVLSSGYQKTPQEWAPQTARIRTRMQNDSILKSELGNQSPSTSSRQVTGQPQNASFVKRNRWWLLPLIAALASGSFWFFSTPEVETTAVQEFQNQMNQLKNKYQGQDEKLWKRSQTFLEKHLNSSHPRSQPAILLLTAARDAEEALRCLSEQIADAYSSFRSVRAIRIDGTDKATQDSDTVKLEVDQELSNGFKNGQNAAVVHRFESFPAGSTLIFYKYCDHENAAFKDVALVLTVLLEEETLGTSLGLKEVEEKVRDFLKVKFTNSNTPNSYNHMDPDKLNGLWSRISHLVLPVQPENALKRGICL
Left-right determination factor 2 (Homo sapiens), sequence (O00292 whole entry, looked up): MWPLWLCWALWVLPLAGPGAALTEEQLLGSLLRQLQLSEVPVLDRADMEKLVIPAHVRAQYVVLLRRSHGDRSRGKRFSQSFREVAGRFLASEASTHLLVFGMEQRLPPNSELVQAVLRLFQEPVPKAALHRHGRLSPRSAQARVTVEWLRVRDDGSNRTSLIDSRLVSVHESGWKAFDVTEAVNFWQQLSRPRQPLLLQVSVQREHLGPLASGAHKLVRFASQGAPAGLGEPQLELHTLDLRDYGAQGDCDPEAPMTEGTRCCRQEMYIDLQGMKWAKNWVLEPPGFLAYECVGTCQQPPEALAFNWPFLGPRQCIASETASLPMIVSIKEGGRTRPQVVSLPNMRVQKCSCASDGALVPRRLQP

As for `CCCCC(=C=CC[C@@H](O)c1ccccc1OCCO)C[C@@H](O)COCc1ccccc1`, the composite z-score in test [1] is 0.0941; in test [3], -0.608; in [4] it was -0.275; in [5], -0.0639; in test [6], 0.384; in [7], -0.237. Besides, the composite z-score is -0.124 in test [8], 0.694 in test [9] and 1.02 in test [10]. In addition, the z-score in [2] is -1.45.
Turning to `COCCOC(=O)N1C(=O)[C@@]2(c3cc(C#CC4=CCCCC4)ccc31)[C@H](C(=O)N1CCCCCCC1)[C@H]1C(=O)O[C@H](c3ccccc3)[C@H](c3ccccc3)N1[C@@H]2c1ccc(O)cc1`, the composite z-score in test [1] was 1.26; in test [3], 0.134; in [4], 0.765; in test [5] it was 0.522; in test [6] it was -0.001; in test [7], 0.156. Besides, the composite z-score in [8] is -0.0901; in test [9], 0.775; in [10], 0.743. This compound also showed a z-score in [2] of -1.35.
`NC(=O)N1C(=O)C2C(C1=O)C1C=C(CCCO)C2C(c2cccs2)N1Cc1cccc(OC(F)(F)F)c1` (stereo not given): the composite z-score is 0.72 in test [1]; -0.0132 in test [3]; 0.155 in test [4]; 0.632 in [5]; -0.0721 in test [6]; 0.723 in test [7]. Further, the composite z-score in test [8] was -0.0132; in [9], 1.06; in test [10] it was 0.797. In [2], this compound gave a z-score of -0.933.
As for `Cc1ccc(S[C@]2(C(=O)NCCCN(C)C)CC(=O)N(C3CCCCC3)[C@@H]2c2ccc(CO)cc2)cc1`, the composite z-score in test [1] was -0.246; in test [3], -0.992; in [4], -0.596; in test [5], -0.677; in test [6] it was -0.129; in [7], -0.0035. The composite z-score in test [8] was -0.255; in test [9], -0.549; in [10], -0.123. For the same compound, the z-score in test [2] is -2.51.
`COc1ccc(CN(C2=CC[C@@]3(C(N)=O)C(=O)C(Cl)=C(Cl)C(=O)[C@@]3(C#N)C2)S(=O)(=O)c2ccc(Br)cc2)cc1`: the composite z-score in test [1] was 0.731; in test [3], -0.885; in test [4] it was 1.1; in test [5], 0.391; in [6], -0.11; in test [7] it was -0.0769. In addition, the values for the composite z-score in [8], in [9] and in [10] were 0.784, 1.02 and -0.181, respectively. Moreover, the z-score in test [2] was -1.56.
Regarding `CN(C)C(=O)[C@@]1(Cc2ccccc2CN=[N+]=[N-])N=C(c2ccc(OCCCO)cc2)O[C@H]1c1ccccc1CN=[N+]=[N-]`, the composite z-score in test [1] was 1.27; in test [3], -0.462; in test [4], 1.69; in test [5], 1; in [6] it was 0.0655; in test [7], 0.551. Also, the figures for the composite z-score in [8], in [9] and in test [10] were 0.771, 1.56 and 1.11, respectively. Also, in test [2], the z-score is -2.63.
For the compound `COc1ccc(CCN2C(=O)[C@@]3(Cc4ccccc42)c2ccccc2C(=O)N(Cc2ccccc2OC)[C@H]3c2ccc(CO)cc2)cc1`, the composite z-score in test [1] is -0.131; in test [3] it was -1.03; in test [4], 0.0678; in [5] it was 0.466; in test [6], -0.1; in test [7], -0.155. Also, the composite z-score in [8] is 0.898; in test [9] it was -0.119; in test [10] it was -0.749. Besides, in [2], the z-score was -0.601.
Turning to `COC(=O)[C@@]1(Cc2ccc(OC)cc2)[C@H]2c3cc(C(=O)N(C)C)n(CCO)c3C[C@H]2CN1C(=O)c1ccccc1`, the composite z-score in [1] was -0.317; in test [3], -0.511; in [4], 1.67; in test [5], 1.1; in test [6] it was -0.0398; in test [7] it was 0.0044. Moreover, the results for the composite z-score in test [8], in [9] and in test [10] were -0.426, 3.28 and 1.18, respectively. In test [2], this compound registered a z-score of -0.441.
For `CCCCCCc1nc(C2CC2)cc2c1[Si](C(C)C)(C(C)C)O[C@H]2c1ccccc1`, the composite z-score is -1.1 in test [1]; 0.359 in [3]; -0.806 in [4]; -0.852 in test [5]; -0.154 in [6]; -0.157 in test [7]. Moreover, the composite z-score was -0.422 in [8], -0.186 in [9] and -0.271 in [10]. This compound also displayed a z-score in [2] of -0.0742.
Consider `O=C(NCC(F)(F)F)[C@@H]1c2ccccc2C(=O)N(Cc2ccc(OC(F)(F)F)cc2)[C@H]1c1ccc(CO)cc1`, for which the composite z-score in test [1] was 1.4; in test [3], 0.174; in [4] it was -0.112; in [5], 0.0084; in test [6], -0.0704; in test [7], 0.0839. Also, the composite z-score in [8] is -0.224; in test [9], 0.148; in test [10] it was 0.173. The compound further displayed a z-score in test [2] of -0.971.
For `CCC[C@@H]1C[C@@]1(CCC)[C@@H](NC(=O)OCc1ccccc1)c1ccc(-c2ccccc2)cc1`, the composite z-score in test [1] is -0.44; in [3], -0.484; in test [4], 0.233; in test [5] it was 1.1; in [6], -0.0026; in test [7], 1.42. Also, the composite z-score in [8] is -0.304; in [9] it was -0.143; in test [10], -0.899. In addition, the z-score in test [2] is -1.5.
Consider `NCCCCCCNC(=O)[C@@H]1C[C@@H]2C(=O)N[C@@H](CCCCN)C(=O)N2[C@@H]1c1cccc(OCCO)c1`, for which the composite z-score worked out at 1.32 in test [1]; 1.1 in test [3]; 1.02 in test [4]; 1.2 in test [5]; 0.188 in test [6]; 1.05 in test [7]. Besides, the composite z-score in test [8] turned out to be 2.03; in test [9], 0.882; in test [10], 0.933. In addition, the z-score in test [2] was -0.661.
As for `C=C[C@@H](OC)[C@H](OC(=O)Nc1ccc(SC)cc1)c1ccc(O)c(F)c1`, the composite z-score in [1] was 1.33; in test [3] it was -0.374; in test [4], -0.25; in test [5], -0.479; in [6], -0.142; in test [7], -0.0626. The composite z-score in test [8] came out at 0.0553; in test [9], 0.345; in [10], 1.22. The z-score in [2] worked out at 0.362.
For the compound `COCCOC(=O)N1C(=O)[C@@]2(c3cc(C#CC4=CCCCC4)ccc31)[C@H](c1ccccc1OCCO)N1[C@H](c3ccccc3)[C@H](c3ccccc3)OC(=O)[C@H]1[C@@H]2C(=O)Nc1nc2ccccc2s1`, the composite z-score in test [1] is 1.33; in [3], 0.526; in test [4], 1.36; in test [5], 0.13; in test [6], -0.0236; in test [7] it was 0.0253. The figures for the composite z-score in test [8], in test [9] and in test [10] were 0.904, 0.666 and 1.48, respectively. The same compound showed a z-score in [2] of -2.23.
With `C=CCC(OC(C)=O)[C@@H]1[C@@H](N(Cc2ccc(-c3ccccc3)cc2)C(=O)Cc2ccc(F)cc2)c2cc(OCCCO)ccc2N1C(=O)Cc1ccc(OC)cc1` (stereo not given in full), the composite z-score in test [1] is -0.0218; in test [3] it was 0.0922; in [4], 0.498; in test [5], -0.124; in test [6], -0.0478; in test [7], -0.343. Also, the results for the composite z-score in test [8], in test [9] and in [10] were -0.394, -0.002 and 0.215, respectively. For the same compound, the z-score in [2] is -0.71.
As for `COC(=O)c1c2oc(c1C(=O)OC)C(=O)N(C)Cc1cn(nn1)C[C@H](Cc1ccccc1)NC(=O)N[C@H](CO)CC2`, the composite z-score in test [1] is -1.07; in test [3] it was -0.683; in test [4], -0.633; in test [5], -0.197; in test [6], -0.246; in [7], -0.154. Moreover, the figures for the composite z-score in test [8], in test [9] and in test [10] were -0.299, -0.641 and -0.277, respectively. The compound further gave a z-score in [2] of -1.18.
Regarding `COCCOC(=O)N1C(=O)[C@@]2(c3cc(C#CC4=CCCCC4)ccc31)[C@H](c1ccc(O)cc1)N1[C@H](c3ccccc3)[C@H](c3ccccc3)OC(=O)[C@H]1[C@@H]2C(=O)N1CCN(c2ncccn2)CC1`, the composite z-score in [1] is -0.444; in [3] it was -0.742; in [4], -0.676; in test [5], 0.451; in test [6], -0.195; in [7] it was -0.138. The composite z-score in test [8] was -0.445; in test [9] it was -0.201; in test [10] it was -1.11. The same compound showed a z-score in test [2] of -0.131.
